Test system: glycogen synthase kinase-3 (GSK3A per assay name; protocol says GSK3B)
Assay: compounds binding glycogen synthase kinase-3 – biochemical, small-molecule microarray, 635 nm fluorescence, GSK3A, primary screen (AID 1103); also: the record names both GSK3A and GSK3B
Conditions: fluorescence 635 nm, higher = more signal

Structure (SMILES) | composite z-score
CCOC(=O)C1=CC[C@@H](c2ccccc2)N(S(=O)(=O)c2ccc(C)cc2)[C@H]1c1ccccc1I | 0.698
O=C1O[C@H](c2ccccc2)[C@H](c2ccccc2)N2[C@H]1[C@@H](C(=O)O)[C@]1(C(=O)Nc3ccc(C#CCCO)cc31)[C@H]2c1ccc(OCCO)cc1 | 1.27
COc1ccc(C(O)C2C=CC3C(=O)NC(=O)C3N2Nc2ccc(Cl)cc2Cl)c2ccccc12 (stereo not drawn) | 0.15
COCCCNC(=O)[C@@]1(CCC(=O)OC(C)(C)C)COC(c2ccc(OCCCO)cc2)=N1 | 0.986
NC(=O)N1C(=O)C2C(C1=O)C1C=C(CCCO)C2C(C2CC2)N1Cc1sc2ccccc2c1Cl (stereo not drawn) | 1.09
C=CCOC(=O)[C@@H]1[C@H]2C(=O)O[C@H](c3ccccc3)[C@H](c3ccccc3)N2[C@H](c2ccc(OCCOC(=O)[C@H]3C[C@H]4C(=O)N[C@@H](CCCCN(C)C)C(=O)N4[C@H]3c3ccc(O)cc3)cc2)[C@@]12C(=O)Nc1ccc(I)cc12 | 1.33
CCCC=C(CCC)[C@@H](NC(=O)c1ccc(C(F)(F)F)cc1)c1ccc(C(F)(F)F)cc1 | 1.13
COc1cc(C(O)C2C=CC3C(=O)N(c4ccccc4)C(=O)C3N2Nc2ccccc2)cc(OC)c1OC (stereo not drawn) | 1.31
CC(=O)OCC1C2CC[C@H]3C(OCc4ccc(F)cc4C(F)(F)F)OC[C@]4(C)[C@H]3C2=C(CN4C(=O)OC(C)(C)C)[C@H](C)C1COC(C)=O (stereo partly drawn) | -0.466
COC(=O)[C@@]1(Cc2ccc(F)cc2)[C@H]2c3cc(C(=O)N4CCCC4)n(Cc4cc(F)cc5c4OCOC5)c3C[C@H]2CN1C(=O)c1ccccc1 | -0.0785
C[C@@H]1ON(c2ccccc2)[C@H](c2ccccc2)[C@H]1C(=O)O | 0.362
C=CCC(OC(C)=O)[C@@H]1[C@@H](N(Cc2cc3ccccc3o2)C(=O)Cc2ccc(OC)cc2)c2cc(OCCCO)ccc2N1C(=O)c1ccc2ccccc2n1 (stereo partly drawn) | 0.0115
COC(=O)[C@@]1(Cc2ccc(OC)cc2)[C@H]2c3cc(C(=O)N4CCCC4)n(Cc4c(CO)[nH]cc(C)c4=O)c3C[C@H]2CN1C(=O)c1ccccc1 | 0.237
COc1ccc(NN2C(C(O)c3ccc(I)cc3)C=CC3C(=O)N(C4CCCCC4)C(=O)C32)cc1 (stereo not drawn) | 1.31
O=C1O[C@H](c2ccccc2)[C@H](c2ccccc2)N2[C@H]1[C@@H](C(=O)N1CCN(c3ncccn3)CC1)[C@]1(C(=O)Nc3ccc(C#CCCO)cc31)[C@H]2c1ccc(O)cc1 | -0.906
CC1CC/C=C\[C@H]2OC34C=CCN(c5ccc(Cl)cc5)C(=O)[C@H]3N(CCCCCCO)C(=O)[C@]4(C)C2C(=O)O1 (stereo partly drawn) | -0.594
O=C(NC1CC1)[C@@H]1c2ccccc2C(=O)N(Cc2cc(C(F)(F)F)cc(C(F)(F)F)c2)[C@H]1c1ccc(CO)cc1 | -0.436
COc1ccc([Si](C)(C)[C@@H]2[C@@H](CC(=O)N3Cc4ccccc4C[C@H]3CO)O[C@]3(C(=O)N(Cc4ccc(N5CCOC5=O)cc4)c4ccccc43)[C@H]2C)cc1 | 0.969
CN1C(=O)C2C(C1=O)C1C=C(CCCO)C2C(C2CC2)N1Cc1cccc(OC(F)(F)F)c1 (stereo not drawn) | 0.393
[N-]=[N+]=Nc1ccccc1[C@@H]1OC(c2ccc(OCCCO)cc2)=N[C@]1(Cc1ccccc1)C(=O)NCCN1CCOCC1 | 0.774
COC(=O)[C@@]1(Cc2ccccc2)N=C(c2ccc(OCCCO)cc2)O[C@H]1c1ccccc1CN=[N+]=[N-] | 0.893
Cc1ccc(N2C(=O)c3ccccc3[C@](C)(C(=O)NCCCN(C)C)[C@@H]2c2ccc(CO)cc2)nc1 | -1.21
CC(C)N1C(=O)C[C@@](C(=O)NCCN2CCOCC2)(c2ccc([N+](=O)[O-])cc2)[C@H]1c1ccc(CO)cc1 | -0.175
CN(C)CCCNC(=O)[C@@]1(Cc2ccccc2I)c2ccccc2C(=O)N(C2CCCCC2)[C@H]1c1ccc(CO)cc1 | 1.03
CC(C)N1C(=O)c2ccccc2[C@@H](C(=O)NCC(F)(F)F)[C@@H]1c1ccc(CO)cc1 | -0.871
CC(C)=C1C(=O)C(c2ccccc2)=C2CN3C(=O)N(CCc4ccccc4)C(=O)[C@]3(C)[C@H]21 | -0.701
COCCCNC(=O)[C@@]1(CCS(=O)(=O)c2ccccc2)COC(c2ccc(OCCCO)cc2)=N1 | 0.878
O=C1C2C=CC(C(O)C3CCCCC3)N(n3cnnc3)C2C(=O)N1Cc1ccccc1 (stereo not drawn) | 1.1
